ATXN2 expr inh = inhibitors of ATXN2 expression. hit rate 0.72% among 360,000. AID 1745845. Potency, µM (top dose mostly 57 µM), for inactives: top-dose activity change, negative = inhibition, actives largely listed as inhibitors. HEK-293 ATXN2-luciferase reporter, luminescence, 24 h; note: % is set by controls: 0 for no effect and ±100 for the full control effect; nearly all actives have a fitted effect of over 55% in size
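qHTS (up to 57 uM final) was run with 24 h compound exposure of reporter cells at 37 °C. Each well was multiplexed: SteadyGlo luminescence measured ATXN2-luciferase expression after a fluorogenic Gly-Phe-AFC viability readout (25 uM final).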
KB-3-1 tox = KB-3-1 parental cell cytotoxicity; KB-3-1 viability, CellTiter-Glo ATP luminescence, 72 h; Potency, µM (series often up to 46.1 µM), usual class: cytotoxic; hit rate 1.4% among 400,000; AID 1347075; note: % is set by controls: 0 for no effect and ±100 for the full control effect; nearly all actives have a fitted effect of over 60% in size
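Cytotoxicity measured as CellTiter-Glo luminescence after 72 h at 37 C. Compound titrations were pinned onto drug-naive KB-3-1 parental adenocarcinoma cells grown in DMEM with 10% FBS, and normalized data fitted to concentration-response curves.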
HT1080 IDH1KD tx = HT-1080 IDH1 knockdown cell toxicity (counter line); HT-1080 IDH1 knockdown viability, ATP luminescence, 48 h; Potency, µM (highest dose often 46.1 µM), inactives show at the highest dose activity, negative = toxicity, most hits filed as cytotoxic; hit rate 2% among 360,000;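 note: 0% = DMSO wells and -100% = cell-free medium wells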
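% activity derives from luminescence (CellTiter-Glo), normalised to DMSO and no-cell wells. HT-1080-IDH1KD cells, 750/well, had 48 h compound exposure at 37 °C.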
ATXN viability = viability counter-screen for ATXN expression inhibitors | S2 cells (HEK-293 line with an ATXN2-luciferase reporter) viability, CellTiter-Fluor protease fluorescence, 24 h | Potency, µM (series often up to 56.7 µM), hits mostly cytotoxic | hit rate 0.49% among 400,000; note: nearly all actives have a fitted effect of over 40% in size
KB-V1 MDR tox = kills drug-selected multidrug resistant KB-V1 cells | hit rate 3.4% among 400,000 | Potency, µM (titrated, usually from 46.1 µM), usual class: cytotoxic | KB-V1 MDR cells viability, CellTiter-Glo, 72 h; note: % is set by controls: 0 for no effect and ±100 for the full control effect; nearly all actives have a fitted effect of over 60% in size
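qHTS viability screen in drug-selected KB-V1 MDR cells: 72 h compound treatment at 37 degrees C, ATP luminescence end point.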
HT1080-NT tox = kills 2HG-producing HT-1080-NT fibrosarcoma cells; HT-1080-NT fibrosarcoma viability, CellTiter-Glo ATP luminescence, 48 h; Potency, µM (top dose mostly 46.1 µM), for inactives: at the highest dose activity, negative = less viability, usual class: cytotoxic; hit rate 1.6% among 360,000; AID 686970;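 note: NT is the 2HG producing partner of a matched IDH1 knockdown line; 0% = DMSO-treated cells and -100% = media-only wells without cells; nearly all actives have a fitted effect of over 55% in size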
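A 48-hour cytotoxicity screen used HT-1080-NT cells plated 2 hours before compound delivery. ATP-based CellTiter-Glo luminescence measured viability, normalized to DMSO and no-cell controls.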
Active calls of the source: *; i = inactive; u = inconclusive; x = no result given. Sampled rows, rich in hits. Any-hit rate of the full collection: about 6.2%. Calls come from the whole dose curve; as a rule, active = well fitted curve in the direction sought with a large enough effect; inconclusive = small, poorly fitted or top-dose-only effect, or another doubt; inactive = no such curve, though single readings can be large; an effect the other way counts as inactive or inconclusive. Potency is the fitted concentration of half-maximal effect.

SMILES | ATXN2 expr inh | KB-3-1 tox | HT1080 IDH1KD tx | ATXN viability | KB-V1 MDR tox | HT1080-NT tox
NC(c1csc(NC(=O)Nc2ccc(OC(F)(F)F)cc2)n1)C1CCCCC1 (centres undefined) | u | u | u | u | u | 16µM*
O=[N+]([O-])c1ccc(N2CCN(c3ccccc3Cl)CC2)cn1 | -7% | 5.2µM* | -4% | i | u | 1%
O=C(NCCc1csc(-c2cccnc2)n1)c1cccs1 | 9% | i | 9% | i | i | 8%
COc1ccc(NC(=O)CCCC2CCCCC2)cc1S(=O)(=O)N1CCCCC1 | -5% | u | -21% | i | 9.2µM* | -11%
Cc1cccc(C)c1NC(=O)CCCSc1nc2ccccc2s1 | 1% | i | 1% | i | i | 0%
CCCCCn1c(=N)n(CC(O)COc2cccc(C)c2)c2ccccc21 (centres undefined) | 32µM* | i | x | 20µM* | u | x
Cc1ccc(N(CC(O)COCc2ccco2)S(=O)(=O)c2ccc(C)cc2)cc1 (centres undefined) | 5% | i | u | i | 21µM* | -3%
CCOC(=O)c1ccc(N2C(=O)c3n[nH]c(C)c3C2c2ccc(O)cc2)cc1 (centres undefined) | 44% | i | -12% | i | i | -12%
Cc1cccc(NC(=S)N(CCCN2CCCC2)Cc2cccn2Cc2ccc(Cl)cc2)c1 | 32µM* | u | u | x | u | 13µM*
OC(CNCc1cccc(Cl)c1)c1ccccc1 (centres undefined) | 3% | i | -8% | i | u | -24%
CC1=CC(C)(C)Nc2ccc(OC(=O)C(C)N3C(=O)c4ccccc4C3=O)cc21 (centres undefined) | u | u | 18µM* | x | u | 21µM*
O=C(Nc1ccccn1)c1cc2ccccc2o1 | 16µM* | u | u | i | u | u
CC(Sc1nnnn1-c1ccccc1)C(=O)NC1CCCC1 (centres undefined) | 3% | i | 7% | i | 13µM* | 7%
CC(C)CCNC(=O)c1cnn2c(C(F)(F)F)cc(-c3ccco3)nc12 | u | u | u | i | 11µM* | 1%
c1ccc(-c2cc(-c3nn4c(-c5ccco5)nnc4s3)c3ccccc3n2)cc1 | u | i | u | u | i | -22%
COc1cccc(NS(=O)(=O)CC23CCC(CC2=O)C3(C)C)c1 (centres undefined) | 1% | i | -5% | i | i | 1%
COc1cccc(-n2c(=O)c3c(C)c(C)sc3n(CC(=O)NCCc3ccc(OC)c(OC)c3)c2=O)c1 | -8% | i | x | u | i | x
Cc1cccc(Nc2nc(NCc3ccco3)nc(N)c2[N+](=O)[O-])c1 | u | i | -10% | i | i | 0%
CS(=O)c1ccccc1-c1nc(-c2cc(C(F)(F)F)cc(C(F)(F)F)c2)no1 (centres undefined) | -25% | u | -2% | i | u | 0%
Cc1ccc2[nH]c(CSc3nnc(NC(=O)COc4ccccc4F)s3)cc(=O)c2c1 | -16% | i | x | i | i | x
CCCCOc1ccc(/C=C/C(=O)Nc2ccc([N+](=O)[O-])cc2C)cc1 | 7% | i | -1% | i | i | -7%
Cc1cc(C(=O)C(C)Sc2cccc[n+]2[O-])c(C)n1-c1ccc(Cl)cc1 (centres undefined) | -1% | u | 23µM* | i | 21µM* | u
CC(C)(C)c1ccc(C(=O)N2CCC2(C)C(=O)Nc2cccc3ncccc23)cc1 (centres undefined) | -12% | i | -28% | u | i | -7%
COc1ccc(Nc2nnc(-c3ccc(C)c(S(=O)(=O)N4CCN(C)CC4)c3)c3ccccc23)cc1 | u | u | x | u | i | x
O=C(Nc1ccccc1N1CCOCC1)C1CCN(S(=O)(=O)c2ccc(F)cc2)CC1 | 6% | i | 3% | i | u | 3%
Cc1ccc(N2CCN(C3C(=O)Nc4ccccc4-n4nnnc43)CC2)cc1 (centres undefined) | x | i | -9% | x | u | -4%
CSc1nc(N(C)NC(=O)c2ccc(F)cc2)c2ccccc2n1 | -14% | 0.65µM* | 0.52µM* | u | 1µM* | u
